From PubChem BioAssay (NCI)
About 79,000 compounds went through this panel and 15% of them were active in at least one assay; those are over-represented in the sample as a whole. No stated cut-off is given here; in the data, active means growth inhibition above about 70%; inactive means the rest.

Columns and labels:
[1] = NCI Yeast Anticancer Drug Screen. Data for the rad50 strain (AID 155);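 further: 0% = growth of vehicle-only cultures of the same strain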; details: S. cerevisiae rad50 strain growth inhibition; at 50.0 µM; stronger effect = higher value
Outline: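 Compounds were tested on a yeast strain with an engineered DNA damage repair alteration; the reported value is growth inhibition normalised to vehicle treatment.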

[2] = NCI Yeast Anticancer Drug Screen. Data for the mec2-1 strain (AID 157); details: S. cerevisiae mec2-1 strain, at 50.0 µM, stronger effect = higher value
Outline: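 Mutant yeast (mec2-1) grown with compound; growth inhibition relative to vehicle control reported.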

[3] = NCI Yeast Anticancer Drug Screen. Data for the sgs1 mgt1 strain (AID 161);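 further: 0% = growth of cultures given vehicle only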; details: S. cerevisiae sgs1 mgt1 strain, at 50.0 µM, stronger effect = higher value
Outline: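 This yeast growth screen uses a strain with defined DNA-repair lesions; compound-treated growth is compared with vehicle-treated growth.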

[4] = NCI Yeast Anticancer Drug Screen. Data for the cln2 rad14 strain (AID 165);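 further: 0% = growth equal to vehicle treated cultures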; details: S. cerevisiae cln2 rad14 strain, at 50.0 µM, stronger effect = higher value
Outline: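 Readout is yeast growth inhibition versus vehicle-treated controls, using a strain with cln2 and rad14 alterations exposed to compound.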

[5] = NCI Yeast Anticancer Drug Screen. Data for the bub3 strain (AID 167); details: S. cerevisiae bub3 mutant strain, at 50.0 µM, stronger effect = higher value
Outline: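 Growth of a checkpoint-deficient yeast mutant is measured after compound exposure. Values represent inhibition relative to vehicle.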

[6] = NCI Yeast Anticancer Drug Screen. Data for the mlh1 rad18 strain (AID 175); details: S. cerevisiae mlh1 rad18 strain growth inhibition; at 50.0 µM; stronger effect = higher value
Outline: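 Genetically defined yeast (DNA repair-deficient) exposed to compounds; growth inhibition determined relative to vehicle.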

Measured: growth inhibition

O=C(c1ccc(Cl)s1)C(Cl)C(Cl)c1ccc(Cl)s1 (stereo unspecified)
inactive: [1] -20.5% | [2] -2.4% | [3] 1.2% | [4] -12.4% | [5] 29.6% | [6] -3.55%

O=C1C=C(c2ccccc2)CC1
inactive: [1] -17.8% | [2] 2.55% | [3] -6.05% | [4] 8.4% | [5] 13.1% | [6] 0.95%

CCCCCCOC(=O)CCCCCC1CCCCC1
inactive: [1] 3.15% | [2] -6.5% | [3] 2.3% | [4] -77.4% | [5] -6.05% | [6] -6.55%

O=C(N/N=C\c1ccc(Cl)cc1)c1ccccc1
inactive: [1] 8% | [2] 6.9% | [3] -0.1% | [4] 4.45% | [5] 7.05% | [6] -4.55%

CC1CN(CNC(=O)NCN2CC(C)OC(C)C2)CC(C)O1 (stereo unspecified)
inactive: [1] 15.7% | [2] -3.7% | [3] 24.8% | [4] 11.9% | [5] 0.95% | [6] -0.8%

CCCCCCCCCCCCCCCCCC(=O)N/N=C\c1ccc(O)c(OC)c1
inactive: [1] -11.6% | [2] -13.6% | [3] -9.35% | [4] -56.8% | [5] -2.55% | [6] 6.5%

CC1=CC(=O)CCC1c1ccccc1 (stereo unspecified)
inactive: [1] -52.6% | [2] -4.75% | [3] -19.8% | [4] 0.8% | [5] -10.4% | [6] -5.95%

OC1CCCSC1 (stereo unspecified)
inactive: [1] 18.1% | [2] -15.9% | [3] 12.8% | [4] 4.75% | [5] 16.6% | [6] 27.9%

O=C1O[C@@H]2C3COC(O)[C@](O)(O3)[C@@H]2/C1=C\c1ccc(O)cc1 (stereo partly specified)
inactive: [1] 20.1% | [2] 10.4% | [3] 8.4% | [4] 5.25% | [5] 8.45% | [6] 9.4%

c1ccc(Oc2ccc(-c3ccccc3)cc2)cc1
inactive: [1] -28.9% | [2] -52.9% | [3] 1.8% | [4] -7.85% | [5] -8.55% | [6] -31.3%

O=c1nc2oc(-c3ccccc3)cn2c(=O)n1-c1ncc(-c2ccccc2)o1
inactive: [1] 1.35% | [2] -6.9% | [3] 1.4% | [4] 22.4% | [5] 8.1% | [6] 6.05%

COc1ccc2ccccc2c1C1OC(=O)c2ccccc21 (stereo unspecified)
inactive: [1] 37.8% | [2] 24.6% | [3] 51.7% | [4] 33.4% | [5] 25.2% | [6] 52.5%

CC1=C(C(=O)O)CCCO1
inactive: [1] -7.6% | [2] 7.75% | [3] 10.2% | [4] -3% | [5] -3.75% | [6] 25.7%

CC(=O)C1CCC2C3C=C(C)C4=CC(=O)CCC4(C)C3(F)C(=O)CC12C (stereo unspecified)
inactive: [1] 13.8% | [2] -12.2% | [3] 6% | [4] -13.1% | [5] 14.2% | [6] 15.9%

ClCc1ccc(-c2ccccc2)cc1
inactive: [1] 48.8% | [2] 16.4% | [3] 19.7% | [4] 26.7% | [5] 8.7% | [6] 47%

COc1cc(C)c(O)c(C/C=C(\C)CC2=C[C@@]3(C)CCC[C@@]3(C)[C@]3(CC(O)C(C)(C)O3)O2)c1 (stereo partly specified)
inactive: [1] 21.1% | [2] 6.2% | [3] -8.5% | [4] 4.75% | [5] 4.95% | [6] 10%

COC(=O)c1cc2c3c(ccc2[nH]1)N(C(=O)c1cc2c4c(ccc2[nH]1)N(C(=O)c1cc2c5c(ccc2[nH]1)N(C(N)=O)CC5)CC4)CC3
inactive: [1] 18.8% | [2] 5.05% | [3] -2.05% | [4] 15.7% | [5] 29.8% | [6] 11.9%

CCCc1cc(-c2ccc(-c3cc(CCC)c(C=O)[nH]3)s2)[nH]c1C=O
inactive: [1] -19% | [2] -19.6% | [3] -31% | [4] -4.9% | [5] -20.1% | [6] -46.9%

C=C(C)C(=O)Oc1ccccc1-c1ccccc1
inactive: [1] 2.55% | [2] -10.2% | [3] -5.5% | [4] 15.6% | [5] 2.65% | [6] -26.5%

CCCC(N)C(=O)NC(Cc1c[nH]c2ccccc12)C(=O)O (stereo unspecified)
inactive: [1] -23.9% | [2] -6.65% | [3] -12% | [4] -0.3% | [5] 0.9% | [6] 2.05%

CSC1C(=O)Nc2ccc([N+](=O)[O-])cc21 (stereo unspecified)
inactive: [1] -11.6% | [2] -12.7% | [3] 0.45% | [4] -19.3% | [5] -39.7% | [6] -0.8%
